This note sets out measurements from a collection of fitness landscapes (doi:10.1126/science.1257360).

Over roughly 140,000 sequences, “enrichment ratio after two sorts for PhoP signalling” has its median near 0; the highest 2% begin near 11. Shown is part of a subset that was picked to be rich in the highest values. Bounds are passed on as bounds.

The labels stand for the following.
B1: PhoQ; a variant is named by its letters at X, in order, P23837 (parent)
chain: MKKLLRLFFPLSLRVRFLLATAAVVLVLSLAYGMVALIGYSVSFDKTTFRLLRGESNLFYTLAKWENNKLHVELPENIDKQSPTMTLIYDENGQLLWAQRDVPWLMKMIQPDWLKSNGFHEIEADVNDTSLLLSGDHSIQQQLQEVREDDDDAEMTHSVAVNVYPATSRMPKLTIVVVDTIPVELKSSYMVWSWFIYVLSANLLLVIPLLWVAAWWSLRPIEALAKEVRELEEHNRELLNPATTRELTSLVRNLNRLLKSERERYDKYRTTLTDLTHSLKTPLXXLQXXLRSLRSEKMSVSDAEPVMLEQISRISQQIGYYLHRASMRGGTLLSRELHPVAPLLDNLTSALNKVYQRKGVNISLDISPEISFVGEQNDFVEVMGNVLDNACKYCLEFVEISARQTDEHLYIVVEDDGPGIPLSKREVIFDRGQRVDTLRPGQGVGLAVAREITEQYEGKIVAGESMLGGARMEVIFGRQHSAPKDE

The variants in this assay derive from B1. Put plainly: enrichment ratio after two sorts for PhoP signalling (ratio (wild type AVST 3.29)); higher = more functional. To be noted: with PhoP (E. coli).
For the variant MEGD, the enrichment ratio is at most 0.25.
In the case of MECA it was 3; in that of NECV, at most 0.25; in that of MECI, 12.8.
Regarding DNCI, the enrichment ratio was at most 0.25.
In the case of VVVI, the enrichment ratio is at most 0.25.
In the case of MDLY it was at most 0.25; in that of TMFE, at most 0.25.
In the case of MWWC it was at most 0.25; in that of SMTG, 5.2; in that of SMGY, 7.3.
For SMAN the value was 6.01; for SMGD, 1.08.
Take SMRY: the enrichment ratio was at most 0.25.
For SMAS the value was 11.6; for SMAI, 13.5.
For SMVG the value was 8.8.
With SMYI, the enrichment ratio is at most 0.25.
Regarding SMAT, the enrichment ratio is 7.92.
For SMAG the value was 11.3; for SMAY, 25.3; for HEDR, at most 0.25.
For DAFY the value was at most 0.25; for QNHA, at most 0.25.
As to MIDS, the enrichment ratio was at most 0.25.
As to PWKL, the enrichment ratio was at most 0.25.
For HVPL the value was at most 0.25.
For VFFI the value was at most 0.25; for KESQ, at most 0.25.
In the case of HGIC it was at most 0.25.
With AKCM, the enrichment ratio stood at 15.6.
In the case of HKCM it was at most 0.25.
In the case of MKCM it was at most 0.25; in that of TKCM, 46.1.
For KKCM the value was at most 0.25.
For the variant AICM, the enrichment ratio came to 6.05.
Turning to SKKH, the enrichment ratio is at most 0.25.
For PYDF the value was at most 0.25; for MIQV, at most 0.25; for GAMG, at most 0.25.
Take NSLI: the enrichment ratio was 4.88.
For FALI the value was 15.1; for VSLI, 14.
Take VSLA: the enrichment ratio amounted to 0.756.
On to ISLA, for which the enrichment ratio is at most 0.25.
Take FALA: the enrichment ratio came to 5.9.
As for ISLI, the enrichment ratio is 11.2.
As for FALS, the enrichment ratio came to 8.07.
In the case of RSLI, the enrichment ratio is at most 0.25.
For TSLI the value was 11.8; for MMLI, at most 0.25.
For ISLT the value was 0.863; for ENRC, at most 0.25.
For VSCH the value was 2.85; for TYRA, at most 0.25.
DETW: the enrichment ratio was at most 0.25.
On to WTDY, for which the enrichment ratio was at most 0.25.
With PCSF, the enrichment ratio was at most 0.25.
For NFAL the value was at most 0.25; for WRVV, at most 0.25.
For FCLI the value was 7.58; for KSLI, at most 0.25.
As for FSLI, the enrichment ratio worked out at 12.9.
For PMYI, the enrichment ratio is at most 0.25.
For SCIH the value was 1.7.
As for TKIH, the enrichment ratio came to 15.7.
In the case of HKIH it was at most 0.25.
In the case of KKIH it was at most 0.25.
On to SDIH, for which the enrichment ratio came to 2.15.
In the case of SQIH it was 12.4.
As for GFSR, the enrichment ratio was at most 0.25.
In the case of REWS it was at most 0.25.
For WQHV the value was at most 0.25.
For ASQY the value was at most 0.25; for LRWC, at most 0.25; for LEFC, 12.9.
Regarding LEFP, the enrichment ratio is at most 0.25.
For the variant LEFA, the enrichment ratio stood at 1.62.
On to LEWC, for which the enrichment ratio is 17.6.
As for LLWC, the enrichment ratio is at most 0.25.
For WGSE, the enrichment ratio is at most 0.25.
For FYLD the value was at most 0.25; for PSVE, at most 0.25; for FCQI, at most 0.25.
In the case of TCGQ it was at most 0.25.
For TCIS the value was at most 0.25; for TCQQ, 11.5.
On to TCWN, for which the enrichment ratio came out at 14.9.
In the case of KSWN, the enrichment ratio is at most 0.25.
In the case of TCQI it was 15.2.
For TCQY the value was 31.4; for TCII, at most 0.25; for KCQY, at most 0.25.
In the case of KCQI it was at most 0.25.
On to TCVQ, for which the enrichment ratio was at most 0.25.
On to SLAF, for which the enrichment ratio is 8.18.
For TQKA the value was at most 0.25; for TAWY, 6.15; for HCAS, at most 0.25.
In the case of TCQN it was 23; in that of TCQF, 6.94; in that of SCQA, at most 0.25.
Regarding KCQA, the enrichment ratio is at most 0.25.
With TYMN, the enrichment ratio is 0.285.
Consider TCQA, for which the enrichment ratio was determined as 16.2.
For TCEN, the enrichment ratio amounted to 0.333.
For TCDN the value was at most 0.25.
For TCQK the value was 14.2.
In the case of TCVN, the enrichment ratio worked out at 2.66.
In the case of TCQP it was at most 0.25; in that of TCMN, 58.3.
For the variant MRIG, the enrichment ratio was at most 0.25.
As for IPRI, the enrichment ratio is at most 0.25.
In the case of IFEI it was at most 0.25.
CNHC: the enrichment ratio was at most 0.25.
In the case of QRMF it was at most 0.25; in that of HTHA, at most 0.25.
For FCQL the value was at most 0.25; for KCQL, at most 0.25.
With TCQL, the enrichment ratio stood at 13.2.
Regarding HEQY, the enrichment ratio was at most 0.25.
HESH: the enrichment ratio is at most 0.25.
In the case of HECV it was 15.4.
Consider HECS, for which the enrichment ratio was 2.84.
For HEQP the value was at most 0.25.
As for HEQV, the enrichment ratio turned out to be 25.5.
In the case of HNSW it was at most 0.25; in that of ERQE, at most 0.25; in that of SAFP, at most 0.25.
Consider QGAG, for which the enrichment ratio is at most 0.25.
With QVAH, the enrichment ratio is at most 0.25.
Consider AGQL, for which the enrichment ratio stood at 11.6.
As to CGQL, the enrichment ratio came out at 14.3.
For AKQL the value was at most 0.25; for WIQL, at most 0.25.
For TGQL the value was 5.01; for AIQL, 11.7; for GGQL, at most 0.25.
AQQL: the enrichment ratio was at most 0.25.
Turning to ADQL, the enrichment ratio was at most 0.25.
Consider MQGH, for which the enrichment ratio was at most 0.25.
FDDD: the enrichment ratio is at most 0.25.
In the case of AMFM it was at most 0.25.
With PNFI, the enrichment ratio was at most 0.25.
With KCCR, the enrichment ratio was at most 0.25.
Consider RQPM, for which the enrichment ratio is at most 0.25.
In the case of IGQV it was at most 0.25; in that of GHHN, at most 0.25; in that of PRDV, at most 0.25.
Regarding SEQG, the enrichment ratio worked out at 17.8.
With AKQG, the enrichment ratio is at most 0.25.
In the case of AEQG it was at most 0.25; in that of SLQG, at most 0.25; in that of SQQG, 6.66.
For AQQG the value was 12.7.
